Results taken from PubChem BioAssay (NCI).
The panel holds about 79,000 compounds, 15% with a hit somewhere; the sample as a whole holds those more often. Active and inactive are the calls of the source. Rule as the data show it: active = growth inhibition above about 70%; inactive = the rest.

How the values were obtained:
[1] = NCI Yeast Anticancer Drug Screen. Data for the rad50 strain (AID 155);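 also: 0% = growth of vehicle-only cultures of the same strain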; conditions: S. cerevisiae rad50 strain growth inhibition, hits give high values
In short: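 Vehicle-treated cultures provide the reference for the growth inhibition reported for compound-exposed, repair-deficient yeast.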

[2] = NCI Yeast Anticancer Drug Screen. Data for the mec2-1 strain (AID 157); conditions: S. cerevisiae mec2-1 strain, hits give high values
In short: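 Growth inhibition is read against vehicle-treated controls after compound exposure of the mec2-1 yeast strain, which is defective in DNA damage repair or cell cycle control.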

[3] = NCI Yeast Anticancer Drug Screen. Data for the sgs1 mgt1 strain (AID 161);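 also: 0% = growth of cultures given vehicle only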; conditions: S. cerevisiae sgs1 mgt1 strain, hits give high values
In short: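 Growth of a repair-deficient yeast mutant was monitored after compound treatment and expressed as inhibition relative to vehicle-treated cultures.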

[4] = NCI Yeast Anticancer Drug Screen. Data for the cln2 rad14 strain (AID 165);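 also: 0% = growth equal to vehicle treated cultures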; conditions: S. cerevisiae cln2 rad14 strain, hits give high values
In short: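 Growth inhibition, relative to vehicle-treated controls, is the read-out. The test organism is a yeast strain with defined genetic alterations, cln2 rad14.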

[5] = NCI Yeast Anticancer Drug Screen. Data for the bub3 strain (AID 167); conditions: S. cerevisiae bub3 mutant strain, hits give high values
In short: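 Mutant yeast screening strain plus compound; vehicle-treated cultures serve as the 0% inhibition reference.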

[6] = NCI Yeast Anticancer Drug Screen. Data for the mlh1 rad18 strain (AID 175); conditions: S. cerevisiae mlh1 rad18 strain growth inhibition, hits give high values
In short: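 Cells of a genetically altered yeast strain, deficient in DNA damage repair, were treated with compound. Their growth was then compared with that of vehicle-treated cultures to give inhibition.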

[7] = at 5.0 µM (retest, dose inferred, filed as 0.5)
[8] = at 50.0 µM (retest, dose inferred, filed as 5.0)

Measured: growth inhibition

CS(=O)(=O)OCCN(CCOS(C)(=O)=O)c1ccc(N=Nc2ccccc2)cc1
inactive: [1]; [7] 32% | [1]; at 50.0 µM 57.7% | [2]; [7] 15% | [2]; at 50.0 µM 45% | [3]; [7] 52% | [3]; at 50.0 µM 46% | [4]; [7] 45% | [4]; at 50.0 µM 49.8% | [5]; [7] 56% | [5]; at 50.0 µM 39.5% | [6]; [7] 22% | [6]; [8] 69%
active: [1]; [8] 82% | [2]; [8] 73% | [3]; [8] 88% | [4]; [8] 96% | [5]; [8] 84% | [6]; at 50.0 µM 76.8%

N#C/C(=C\C(Cl)=C/c1ccccc1)C(N)=S
active: [1]; [8] 97% | [2]; [8] 99% | [3]; [7] 91% | [3]; [8] 98% | [4]; [8] 95% | [4]; at 50.0 µM 98% | [5]; [7] 79% | [5]; [8] 98% | [5]; at 50.0 µM 99% | [6]; [7] 86% | [6]; [8] 98%
inactive: [1]; [7] 68% | [1]; at 50.0 µM 50.1% | [2]; [7] 45% | [2]; at 50.0 µM 40.5% | [3]; at 50.0 µM 43.2% | [4]; [7] 16% | [6]; at 50.0 µM 40.4%

Nc1ccc2c(SCc3ccc([N+](=O)[O-])cc3)c3ccccc3nc2c1
inactive: [3]; [7] 40%
active: [1]; [7] 86% | [1]; [8] 84% | [1]; at 50.0 µM 73.5% | [2]; [7] 98% | [2]; [8] 94% | [2]; at 50.0 µM 87.7% | [3]; [8] 94% | [3]; at 50.0 µM 88.8% | [4]; [7] 90% | [4]; [8] 93% | [4]; at 50.0 µM 84.5% | [5]; [7] 97% | [5]; [8] 94% | [5]; at 50.0 µM 84.2% | [6]; [7] 96% | [6]; [8] 93% | [6]; at 50.0 µM 83.9%

CC(C)c1c(P(=O)(c2ccccc2)c2ccccc2)n(C)c2ccccc12
inactive: [1]; [7] 36% | [2]; [7] -34% | [3]; [7] -30% | [4]; [7] -4% | [5]; [7] -25% | [6]; [7] -27%
active: [1]; [8] 99% | [1]; at 50.0 µM 83.4% | [2]; [8] 98% | [2]; at 50.0 µM 89.5% | [3]; [8] 89% | [3]; at 50.0 µM 77.8% | [4]; [8] 98% | [4]; at 50.0 µM 85.5% | [5]; [8] 99% | [5]; at 50.0 µM 84.7% | [6]; [8] 96% | [6]; at 50.0 µM 79.6%

CCN(CC)CCCNc1nc(NCCCN(CC)CC)c2nc(-c3ccccc3)c(-c3ccccc3)nc2n1
inactive: [1]; [7] -3% | [1]; at 50.0 µM 66.5% | [2]; [7] 2% | [2]; at 50.0 µM 61.4% | [3]; [7] -2% | [3]; at 50.0 µM 63.8% | [4]; [7] 0% | [4]; [8] 47% | [5]; [7] -4% | [5]; at 50.0 µM 56.1% | [6]; [7] -6%
active: [1]; [8] 93% | [2]; [8] 93% | [3]; [8] 94% | [4]; at 50.0 µM 77.4% | [5]; [8] 92% | [6]; [8] 94% | [6]; at 50.0 µM 98.5%

O=[N+]([O-])c1ccc(O)c(/C=N\NC(=S)Nc2ccc3cn[nH]c3c2)c1
active: [1]; at 50.0 µM 74.3%
inactive: [1]; [7] -2% | [1]; [8] 33% | [2]; [7] 1% | [2]; [8] 20% | [2]; at 50.0 µM 47.2% | [3]; [7] 11% | [3]; [8] 37% | [3]; at 50.0 µM 41.2% | [4]; [7] -17% | [4]; [8] 37% | [4]; at 50.0 µM 32.6% | [5]; [7] -2% | [5]; [8] 52% | [5]; at 50.0 µM 49.1% | [6]; [7] 12% | [6]; [8] 41% | [6]; at 50.0 µM 30.8%

O=C(C[N+]1(CCc2ccccc2)CCOCC1)c1ccc(-c2ccccc2)cc1
active: [1]; at 50.0 µM 79.3% | [2]; [8] 71% | [2]; at 50.0 µM 92.5% | [3]; [8] 93% | [3]; at 50.0 µM 96.7% | [4]; at 50.0 µM 98.4% | [5]; at 50.0 µM 92.8% | [6]; [8] 93% | [6]; at 50.0 µM 98.2%
inactive: [1]; [7] 2% | [1]; [8] 52% | [2]; [7] 19% | [3]; [7] -5% | [4]; [7] -5% | [4]; [8] 34% | [5]; [7] -2% | [5]; [8] 66% | [6]; [7] 12%

Cc1ccc(NCCNCCO)c2c(=O)c3ccccc3sc12
active: [1]; [8] 99% | [1]; at 50.0 µM 99.5% | [2]; [8] 100% | [2]; at 50.0 µM 99.6% | [3]; [8] 100% | [3]; at 50.0 µM 99.2% | [4]; [8] 99% | [4]; at 50.0 µM 99.4% | [5]; [8] 99% | [5]; at 50.0 µM 99.5% | [6]; [8] 99% | [6]; at 50.0 µM 99.5%
inactive: [1]; [7] 27% | [2]; [7] 9% | [3]; [7] 9% | [4]; [7] 8% | [5]; [7] 11% | [6]; [7] 25%

CC(=O)N[C@H]1CCC2[C@@H]3CCC4=CC(=O)NCC[C@]4(C)C3CC[C@@]21C (stereo not given in full)
active: [1]; [8] 89% | [2]; [8] 92% | [4]; [8] 78% | [5]; [8] 88% | [5]; at 50.0 µM 96.2% | [6]; [8] 85%
inactive: [1]; [7] 0% | [1]; at 50.0 µM 56.5% | [2]; [7] -2% | [2]; at 50.0 µM 46.6% | [3]; [7] -3% | [3]; [8] 58% | [3]; at 50.0 µM 56.4% | [4]; [7] -4% | [4]; at 50.0 µM 69.5% | [5]; [7] 6% | [6]; [7] -2% | [6]; at 50.0 µM 57.5%

O=C1CCCC/C1=C\c1ccc(Br)cc1
active: [1]; [8] 96% | [1]; at 50.0 µM 80.2% | [2]; [8] 99% | [2]; at 50.0 µM 86.7% | [3]; [8] 99% | [3]; at 50.0 µM 90.7% | [4]; [8] 95% | [4]; at 50.0 µM 88.3% | [5]; [8] 99% | [5]; at 50.0 µM 89.4% | [6]; [8] 99% | [6]; at 50.0 µM 92.7%
inactive: [1]; [7] 1% | [2]; [7] -21% | [3]; [7] -28% | [4]; [7] 9% | [5]; [7] -55% | [6]; [7] -17%
